Results filed as inconclusive are left out. Activity calls are given as the source filed them. How the source made its calls: active means hit-call score of the fitted dose curve at least 0.9, where 1 is the maximum; inconclusive means response in the unintended direction; inactive means score below 0.9.
test: Tanguay_ZF_120hpf_JAW_legacy: (Legacy) Oregon State University Tanguay Lab 120 Hour Post-fertilization zebrafish Assay for Jaw Malformation (AID 2283638);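 on AC50: active means more embryos with jaw malformation than DMSO controls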
Outline: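 Tropical 5D wild-type embryos, dechorionated with pronase at 4 hpf, were placed singly per well at 6 hpf and statically exposed at 28C until 120 hpf (0.64% DMSO final). Jaw malformation scored as present/absent by brightfield microscopy at 120 hpf, analyzed relative to DMSO.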

Row | Structure (SMILES) | outcome | AC50
1 | CC(C)(O)c1ccc(CNC(=O)c2cccnc2Oc2ccc(F)cc2)cc1 | inactive | –
2 | Cc1cn([C@H]2C=C[C@@H](CO)O2)c(=O)[nH]c1=O | inactive | –
3 | COC(=O)[C@H]1[C@H]2C[C@@H]3c4[nH]c5cc(OC)ccc5c4CCN3C[C@H]2C[C@@H](OC(=O)c2cc(OC)c(OC)c(OC)c2)[C@@H]1OC | inactive | –
4 | NC=O | inactive | –
5 | CC(=O)O | inactive | –
6 | CC1=C(C)S(=O)(=O)CCS1(=O)=O | inactive | –
7 | OCC(CO)n1cnc(-c2ccc(F)cc2)c1-c1ccnc(Oc2ccccc2)n1 | inactive | –
8 | NCCOCCOCCN | inactive | –
9 | Cc1cc(SC2=C(O)C[C@@](CCc3ccc(N)cc3)(C(C)C)OC2=O)c(C(C)(C)C)cc1CO | inactive | –
10 | C#CC(O)C(CC)CCCC (configuration not stated) | inactive | –
11 | O=C(O)c1cccnc1 | inactive | –
12 | O=C(NS(=O)(=O)/C=C/c1cccs1)c1ccc(F)cc1Br | inactive | –
13 | Nc1nc(Cl)nc2c1ncn2[C@H]1C[C@H](O)[C@@H](CO)O1 | inactive | –
14 | C/C=C/c1ccc(OC)cc1 | inactive | –
15 | C=CCc1ccc(OC)c(OC)c1 | inactive | –
16 | COc1ccc(OC(F)(F)F)cc1CN[C@H]1CCCN[C@H]1c1ccccc1 | inactive | –
17 | CC(C)(C)c1ccccc1 | – | 4.3 µM (active)
18 | S=c1[nH]c2ccccc2s1 | – | 10.7 µM (active)
19 | CC(C)c1cccc(C(C)C)c1NC(=O)NS(=O)(=O)c1cc(C(C)(C)O)co1 | inactive | –
20 | CC1(C)C(=O)NC(=O)N1CO | inactive | –
21 | COC(=O)CCCC(=O)OC | inactive | –
22 | CC(=O)[C@@]1(O)CC[C@H]2[C@@H]3CCC4=CC(=O)CC[C@]4(C)[C@H]3CC[C@@]21C | inactive | –

From PubChem BioAssay (EPA / NIEHS)
